Out of some 2,000 compounds screened, about 680 (34%) were called active. No stated cut-off is given here; in the data, active means inhibition mostly above about 28% (no sharp cut-off); inactive means mostly below about 22%. A selection follows.

The test in a line: PMA/ionomycin-induced NF-kB reporter inhibitors, 697 retest, confirmation, B-cell NF-kB inhibitor project, cell-based, luminescence, single concentration (AID 449746). Particulars: 697 B-cell NF-kB luciferase, 16 h, at 4 µM, active compounds read high.
`CCCCCCCCCCCCn1ccc(=N)cc1`: the inhibition is 50% (active).

Values taken from PubChem BioAssay AID449746 (Sanford-Burnham Center for Chemical Genomics, 2010).
